Inconclusive results are not listed. Calls of active or inactive are those of the source. Calls come from the whole dose curve; as a rule, active = well fitted curve in the direction sought with a large enough effect; inconclusive = small, poorly fitted or top-dose-only effect, or effect the other way, or another doubt; inactive = no such curve, though single readings can be large or run the other way.
Target: Pyruvate kinase PKLR (Homo sapiens) (UniProt P30613)
Assay: Secondary Concentration-Response Assay for Activators of Human Reticulocyte Pyruvate Kinase: for Probe SAR
Settings: purified hPK-R, ATP production, Kinase-Glo luminescence; series mostly up to 57.5 µM
Text: NIH Chemical Genomics Center [NCGC]
Wael M. Rabeh, Lyudmila Nedyalkova and Hee-Wan Park [Structural Genomics Consortium, 100 College St. Toronto, Ontario, Canada]
Human pyruvate kinase reticulocyte (hPK-R) enzyme was supplied as a highly purified (>95% pure) preparation from Structural Genomics Consortium in Toronto (Ontario, Canada) and assayed for its ability to generate ATP from ADP using phosphoenolpyruvate (PEP) as a substrate. ATP generation was detected in a coupled reaction by luciferase-mediated luminescence, an ATP-dependent process. Pyruvate kinase substrates, PEP and ADP, were present in the assay at Km and approximately 10-fold below Km respectively. The enzyme was assayed at an intermediate level of activity to screen for both inhibitors and activators.
NCGC Assay Protocol Summary for R-isoform
Three uL of substrate mix (at r.t.) in assay buffer (50 mM Imidazole pH7.2, 50 mM KCl, 7 mM MgCl2, 0.01% Tween 20, 0.05% BSA) was dispensed into white solid bottom 1,536 well microtiter plates so that the final concentrations of substrates in the assay were 0.1 mM ADP and 0.5 mM PEP. 23 nL of compound were delivered by a pin tool and 1 uL of enzyme mix (final concentration of 0.1 nM) in assay buffer (4 degree Celsius) was added. Plates were incubated at room temperature for 1 hour. Two uL of detection mix (Kinase-Glo, Promega; at 4 degree Celsius protected from light) was added and luminescence read by a ViewLux (Perkin Elmer) at 1 second exposure/plate. Data were normalized to the uninhibited (row 31). Additionally, a no enzyme and 5-fold enzyme control was dispensed in row 32, split equally between the two conditions.

Sequence of Pyruvate kinase PKLR (Homo sapiens) (P30613 whole entry, looked up): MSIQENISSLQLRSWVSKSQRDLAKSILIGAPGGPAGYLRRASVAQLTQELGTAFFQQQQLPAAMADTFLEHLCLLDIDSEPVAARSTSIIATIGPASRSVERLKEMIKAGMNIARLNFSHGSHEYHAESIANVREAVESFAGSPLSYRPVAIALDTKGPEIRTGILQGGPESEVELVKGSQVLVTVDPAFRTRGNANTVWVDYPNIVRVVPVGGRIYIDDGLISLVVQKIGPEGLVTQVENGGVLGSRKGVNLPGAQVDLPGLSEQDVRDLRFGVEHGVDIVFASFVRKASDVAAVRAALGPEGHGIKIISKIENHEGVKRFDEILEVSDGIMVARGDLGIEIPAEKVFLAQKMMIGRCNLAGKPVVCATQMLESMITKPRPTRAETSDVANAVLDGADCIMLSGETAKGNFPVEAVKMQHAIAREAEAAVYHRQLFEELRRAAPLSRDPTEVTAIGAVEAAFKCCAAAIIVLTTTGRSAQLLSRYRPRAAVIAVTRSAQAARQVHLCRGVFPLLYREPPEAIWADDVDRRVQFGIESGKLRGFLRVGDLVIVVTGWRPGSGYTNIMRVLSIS

outcome, inactive:
O=C1CCc2cc(S(=O)(=O)Nc3ccccc3-c3ccccc3)ccc2N1, Cc1ccc(NS(=O)(=O)c2ccc3c(c2)CCC(=O)N3)cc1C, O=C1c2ccccc2C(=O)N1c1ccc(Cl)cc1, O=C1CCc2cc(S(=O)(=O)Nc3ccc4ncccc4c3)ccc2N1, O=C1CCc2cc(S(=O)(=O)Nc3ccc(-c4ccccc4)cc3)ccc2N1, CNc1cccc(S(=O)(=O)N2CCCN(S(=O)(=O)c3ccc4c(c3)OCCO4)CC2)c1, O=C1c2ccccc2C(=O)N1c1cccc2ncccc12, O=C1CCc2cc(S(=O)(=O)Nc3cccc(Cl)c3)ccc2N1, Cc1ccc(NS(=O)(=O)c2ccc3c(c2)CCC(=O)N3)cc1Cl, O=C1c2ccccc2C(=O)N1c1cc(=O)c2ccccc2[nH]1
